Source: PubChem BioAssay (NCI)
About 83,000 compounds went through this panel and 20% of them were active in at least one assay; those are over-represented in the sample as a whole.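 Single-dose data. Exposure time 48 hours. Values below 10 considered active.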 A number with no mark means an inactive call. Active and inactive are the calls of the source.

What was measured:
Assay in all cases: NCI-60 one-dose screen, 48 h (100 = growth as untreated, 0 = no growth, -100 = all killed)
Settings in all cases: 10 µM unless noted
NCI-H23 lung = system: NCI-H23 lung
NCI-H226 lung = system: NCI-H226 lung
NCI-H322M lung = system: NCI-H322M lung
HOP-62 NSCLC = system: HOP-62 NSCLC
NCI-H460 lung = system: NCI-H460 lung
NCI-H522 lung = system: NCI-H522 lung
A549/ATCC NSCLC = system: A549/ATCC NSCLC
786-0 renal = system: 786-0 renal
COLO 205 colon = system: COLO 205 colon
DU-145 prostate = system: DU-145 prostate
K-562 leukemia = system: K-562 leukemia
MALME-3M melanoma = system: MALME-3M melanoma
MDA-MB-231 breast = system: MDA-MB-231 breast
RXF 393 renal = system: RXF 393 renal
SF-268 CNS = system: SF-268 CNS
SF-295 CNS = system: SF-295 CNS
SF-539 CNS = system: SF-539 CNS
UACC-257 melanoma = system: UACC-257 melanoma
M14 melanoma = system: M14 melanoma

Row | Compound | growth (NCI-H23 lung) [%] | growth (NCI-H226 lung) | growth (NCI-H322M lung) [%] | growth (HOP-62 NSCLC) [%] | growth (NCI-H460 lung) | growth (NCI-H522 lung) | growth (A549/ATCC NSCLC) | growth (786-0 renal) | growth (COLO 205 colon) | growth (DU-145 prostate) [%] | growth (K-562 leukemia) | growth (MALME-3M melanoma) | growth (MDA-MB-231 breast) [%] | growth (RXF 393 renal) | growth (SF-268 CNS) [%] | growth (SF-295 CNS) | growth (SF-539 CNS) | growth (UACC-257 melanoma) | growth (M14 melanoma)
1 | O=C(Nc1ccc(Br)cc1)Nc1cccc(Br)c1 | 18.4 | 53.1% | 55.4 | 56.6 | 12.2% | -28.5% (active) | 32.1% | 68.6% | 28.1% | 30.7 | 4.34% (active) | 60.2% | 66.6 | 105% | 69 | 28.1% | 76.6% | 36.3% | 24.1%
2 | C[Si](C)(C)C(c1ccccc1)c1ccccc1 | 99.5 | 113% | 105 | 105 | 106% | 98.2% | 91.1% | 110% | 105% | 102 | 86.7% | 90.2% | 123 | 126% | 104 | 109% | 111% | 109% | 108%
3 | Cc1cc(C#Cc2ccc(C(C)(C)C)cc2)ccc1-n1c(/C=C/c2c(Cl)cccc2Cl)nc2ccccc2c1=O | 97.9 | 108% | 92.8 | 104 | 96.3% | 105% | 95.8% | 109% | 103% | 110 | 101% | 116% | 122 | 127% | 96.8 | 97.9% | 106% | 110% | 106%
4 | Cn1cnc([N+](=O)[O-])c1S(=O)(=O)Oc1cccc2ccccc12 | 85.5 | 88.1% | 104 | 84.6 | 106% | -84.3% (active) | 98.4% | 62.7% | -89.7% (active) | 43.1 | 3.91% (active) | -39.9% (active) | 76.3 | 19.6% | 83.7 | 102% | 52.8% | 71% | -62.9% (active)
5 | COc1cnc2c(c1)C(=O)c1c-2n(CCCN2CCCC2)c(=O)c2cc(Cl)ccc12 | 32.5 | 6.56% (active) | 46.6 | 16.2 | -12.9% (active) | 4.02% (active) | 25.3% | -73.1% (active) | 10.4% | 36 | -72% (active) | 70.3% | 62.4 | 30% | 39.2 | 23% | 4.9% (active) | 63.6% | 37.3%
6 | COc1cc(Cl)cc(-c2nn(C(=O)NCCN3CCOCC3)cc2-c2ccncc2)c1 | 84.9 | 99.7% | 104 | 56.7 | 56.1% | 18.3% | 60.7% | 61.8% | 42.3% | 86.1 | 28.1% | 70.2% | 82.1 | 76.3% | 80.9 | 52.7% | 68.4% | 81.7% | 62%
7 | CCN(CC)CCCC(C)Nc1ccnc2ccc(Oc3ccccc3)cc12 (centres undefined) | 90.6 | 120% | 72 | 86.6 | 95.2% | 36.2% | 81.6% | 72.3% | 41.4% | 88.6 | 13.7% | -38.6% (active) | 42.5 | 24.5% | 66.2 | 93.7% | -41.3% (active) | -54.1% (active) | -58% (active)
8 | C=C(C)[C@@H]1CC[C@]2(C(=O)O)CC[C@]3(C)[C@H](CC[C@@H]4[C@@]5(C)C[C@@H](CC#Cc6ccc(C(C)=O)s6)[C@H](O)C(C)(C)[C@@H]5CC[C@]43C)[C@@H]12 | 60.9 | 77.1% | 41.3 | 50 | 42.7% | 26% | 6.44% (active) | 58.6% | 59.5% | 57.2 | 34.7% | 82.6% | 91.9 | 74.3% | 61.6 | 48.9% | 83.4% | 40.2% | 76%
9 | CCCNCCC(C)=O | 95.1 | 108% | 119 | 106 | 103% | 99.6% | 95.6% | 110% | 108% | 122 | 98.5% | 121% | 113 | 127% | 115 | 97.1% | 114% | 91.7% | 105%
10 | Nc1c(C(=O)C[C@@H](N)CO)ccc2c1C(=O)CCO2 | 55.2 | 76.3% | 16.7 | 28.1 | 13% | 45.1% | 40.4% | 78.6% | 46.9% | 42.9 | 33.4% | 48.2% | 61 | 90.7% | 43.6 | 48.3% | 41.3% | 65.4% | 48.6%
11 | O=C1/C(=C/N2N=C(c3ccc(Cl)cc3)CC2c2ccccc2O)SC(=S)N1c1cccc(C(F)(F)F)c1 (centres undefined) | 53.8 | 63.3% | 71.4 | 69.1 | 44.6% | 30.3% | 38.6% | 66.4% | 71.2% | 63.4 | 42.6% | 79.6% | 44 | 67.4% | 48.1 | 64.7% | 76.1% | 94.5% | 48.2%
12 | Clc1nnc2c3ccccc3ccn12 | 113 | 77.8% | 119 | 98.5 | 105% | 103% | 102% | 99.3% | 103% | 105 | 102% | 135% | 118 | 97.6% | 97.6 | 104% | 109% | 105% | 106%
13 | O=c1c2cc(Cl)ccc2oc2ccc(OCCCCCN3CCCCC3)cc12 | 75.1 | 86.7% | 89.7 | 88.9 | 10.2% | 36.2% | 32.3% | 35.4% | 10.6% | 74.6 | 2.44% (active) | 74.9% | 46.1 | 60.9% | 73.1 | 75.5% | 58.3% | -26.2% (active) | -67.4% (active)
14 | Cc1cc(N)cc(C)c1-c1c(Br)cc(N)cc1Br | 50.9 | 69.2% | 18.8 | 25.1 | 17.4% | -9.5% (active) | 25.2% | 26.7% | 11.9% | 28.6 | 8.58% (active) | 14% | 42.6 | -22.9% (active) | 41.4 | -14% (active) | 15.3% | 62% | 10.8%
15 | O=C(O/C(=C/c1ccccc1)C(F)(F)F)c1ccccc1 | 109 | 102% | 125 | 105 | 117% | 105% | 101% | 107% | 99.3% | 102 | 101% | 118% | 95 | 108% | 96 | 114% | 103% | 101% | 107%
16 | O=C(/C=C/c1ccccc1Br)c1cccc(OCCCCOc2cccc(C(=O)/C=C/c3ccccc3Br)c2)c1 | 89.3 | 89.9% | 98.8 | 103 | 95.5% | 90.7% | 87.7% | 104% | 103% | 104 | 94.6% | 99.6% | 104 | 96.9% | 101 | 95.5% | 102% | 94.1% | 88%
